Assay outcomes: PubChem, National Center for Advancing Translational Sciences (NCATS)
The list is not random: actives were taken first. Their share in the collection is about 14%.
AID923: qHTS Assay for Allosteric/Competitive Inhibitors of Caspase-1: Spectroscopic Profiling in AFC Spectral Region; compound fluorescence, AFC spectral region (405/520 nm); Potency, µM (titrated, usually from 57.5 µM), for the others: at the highest dose fluorescence increase, actives largely listed as activators; 75,000 tested, 1.1% active; AID 923, 2007; further: potency means the concentration at half of the fitted maximal effect; 0% is about no effect
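Baseline compound fluorescence (AFC region, 405 nm ex/520 nm em) taken from the intercept of kinetic reads with 50 nM caspase-1 and 5 uM Ac-WEHD-AFC; normalized to an on-plate AFC standard curve; compounds titrated up to 57 uM.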
HSD17B inhib: inhibitors of human HSD17B10 dehydrogenase. recombinant HSD17B10, NADH fluorescence kinetic. Potency, µM (titrated, usually from 57.1 µM), without a hit: top-dose activity change, negative = inhibition, actives largely listed as inhibitors. 75,000 tested, 7.6% active. Q99714;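 further: the protocol describes HADH2 (HSD17B10) and not the HSD17B4 of the title; potency means the concentration at half of the fitted maximal effect; on the % scale 0 is the no-effect control and ±100 the full control effect; nearly all actives have a fitted effect of over 70% in size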
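Enzyme plus compound, 15 min room temperature; substrate mix added (NAD+ 1 mM, beta-hydroxybutyryl-CoA 90 uM final); plates read kinetically for NADH fluorescence. HADH2 was His-tagged, E. coli-derived, 20 nM.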
HADH2 inhib: HADH2 (human) dehydrogenase inhibition; recombinant HADH2, NADH fluorescence, beta-hydroxybutyryl-CoA; Potency, µM (series often up to 57.1 µM), for the others: top-dose activity change, negative = inhibition, hits mostly inhibitors; 73,000 tested, 3.4% active; further: potency means the concentration at half of the fitted maximal effect; on the % scale 0 is the no-effect control and ±100 the full control effect; nearly all actives have a fitted effect of over 60% in size
Target sequence (Q99714 whole entry, looked up, one chain of several): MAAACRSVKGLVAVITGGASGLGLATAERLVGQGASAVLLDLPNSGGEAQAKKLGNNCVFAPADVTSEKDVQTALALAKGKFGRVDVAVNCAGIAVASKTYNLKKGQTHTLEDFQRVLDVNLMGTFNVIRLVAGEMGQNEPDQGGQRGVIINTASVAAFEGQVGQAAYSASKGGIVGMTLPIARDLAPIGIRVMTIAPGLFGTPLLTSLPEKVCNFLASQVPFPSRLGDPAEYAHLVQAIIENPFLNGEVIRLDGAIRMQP
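NADH fluorescence (ex 360/em 450 nm) read every 30 s for 4 min; activity taken as last-minus-first time point difference. Enzyme 20 nM, NAD+ 1 mM, beta-hydroxybutyryl-CoA 90 uM, pH 9.0 Tris buffer.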
CRE Fsk mod: CRE-bla signaling modulation under forskolin stimulation; CHO CRE-bla reporter (cAMP response element driving beta-lactamase), forskolin EC10, beta-lactamase ratio; 71,000 tested, 2.5% active; AID 662; Potency, µM (highest dose often 38.2 µM), inactives show top-dose activity change, negative = inhibition, hits mostly activators; active means well fitted activation curve with a large enough effect in the signal ratio, with a control signal flat, not every such curve was filed as active; inconclusive means small, poorly fitted or top-dose-only effect, or effect the other way, or a change in a side signal; the % refers to the signal ratio; further: potency means the concentration at half of the fitted maximal effect; % of control where 0% means no effect
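Cells were plated overnight at 37 °C, exposed to compound titrations plus EC10 NKH 477 for 3 h, then given CCF4 dye for 2 h at room temperature. Blue/green (460/530 nm) ratio was converted to %Activity and AC50 values calculated.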
A350 autofl: compounds fluorescent in Alexa 350 spectral region; 59,000 tested, 11% active; Compound autofluorescence, 340/450 nm, Alexa 350 dye-equivalents; stronger effect = higher value; AID 590; max dye-equivalent concentration, M; in the data active means max dye-equivalent concentration above about 10 nM; inconclusive means mostly about 1.1 nM to 9.6 nM
4MU fluor: 4-MU region autofluorescence | compound autofluorescence, 340/450 nm, 4-MU equivalents; stronger effect = higher value | max dye-equivalent concentration, M | 59,000 tested, 11% active | AID 589; in the data active means max dye-equivalent concentration above about 10 nM; inconclusive means mostly about 1.1 nM to 9.6 nM
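Compounds in 100 mM Tris, pH 8.0, sat 15 min at room temperature before fluorescence was read at 340 nm excitation/450 nm emission; a per-plate six-point 4-MU standard curve converted signals to dye-equivalent concentration at each compound concentration.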
* hit, by the source's call; [ ] = remark or other dose. Unless noted, the call rests on the fitted dose curve; in most records, active means well fitted curve in the direction sought with a large enough effect; inconclusive means small, poorly fitted or top-dose-only effect, or another doubt; inactive means no such curve, though single readings can be large; an effect the other way counts as inactive or inconclusive.

Results for C=CCn1c(O)c(C(CC)=NCc2cccnc2)c(=O)[nH]c1=O ?
AID923: 0%; HSD17B inhib: -1%; HADH2 inhib: 8%; CRE Fsk mod: 13µM*; A350 autofl: 3.5e-08M*; 4MU fluor: 3e-08M*

What do the screens show for `Cc1cccc(-n2c(SCc3cc(=O)n4ccsc4n3)nc3ccccc32)c1`?
AID923: -1%; HSD17B inhib: inconclusive; HADH2 inhib: inconclusive; CRE Fsk mod: 1.6µM*; A350 autofl: inconclusive; 4MU fluor: inconclusive

Results for COCCCNC(=O)c1cc2c(=O)n(C)c3ccccc3c2n1C ?
AID923: 1%; HSD17B inhib: 32µM*; HADH2 inhib: 1%; CRE Fsk mod: inconclusive

Results for CC1(C)C=Cc2cc3ccc(=O)oc3cc2O1 ?
AID923: 3%; HSD17B inhib: 32µM*

How did COc1cc2c(C)nc3onc(-c4ccccc4)c3c2cc1OC do in these assays?
AID923: -1%; HSD17B inhib: 1%; HADH2 inhib: 63%; CRE Fsk mod: inconclusive; A350 autofl: inconclusive; 4MU fluor: inconclusive

How did c1cncc(CNCc2cccnc2)c1 do in these assays?
AID923: 0%[11.5 µM]; HSD17B inhib: 4%[11.4 µM]; HADH2 inhib: 6%[11.4 µM]; CRE Fsk mod: 5%[7.6 µM]; A350 autofl: inactive; 4MU fluor: inactive

How did CCOC(=O)c1c(C)oc2ccc(OCC(=O)C(C)(C)C)cc12 do in these assays?
A350 autofl: inactive; 4MU fluor: inactive

Results for O=C(O)/C=C\C(=O)Nc1ccccn1 ?
AID923: -1%[11.5 µM]; HSD17B inhib: 10%[11.4 µM]; HADH2 inhib: 7%[11.4 µM]; CRE Fsk mod: 13%[7.6 µM]; A350 autofl: inactive; 4MU fluor: inactive

Results for O=C(NC1CCCCCC1)c1nc2ncccn2n1 ?
AID923: -1%; HSD17B inhib: 7%; HADH2 inhib: -19%; CRE Fsk mod: -1%; A350 autofl: inactive; 4MU fluor: inactive

Results for C=CC[C@@H]1C=C[C@@H](O/N=C\C[C@@H]2C=C[C@H](OC(C)=O)[C@H](COC(C)=O)O2)[C@@H](CO)O1 ?
AID923: -1%[11.5 µM]; HSD17B inhib: 7%[11.4 µM]; HADH2 inhib: 3%[11.4 µM]

Results for NS(=O)(=O)c1cc(C(=O)O)cc(N2CCCC2)c1Oc1ccccc1 ?
AID923: -1%[25.7 µM]; HSD17B inhib: 13µM*; HADH2 inhib: 14%[25.6 µM]; CRE Fsk mod: -13%[17.1 µM]; A350 autofl: 3.2e-07M*; 4MU fluor: 3.5e-07M*

How did COc1ccc(-c2ccc(C(=S)N3CCN(C(C)=O)CC3)o2)cc1 do in these assays?
AID923: 4%; HSD17B inhib: 32µM*; HADH2 inhib: 2µM*; CRE Fsk mod: 5%; A350 autofl: inconclusive; 4MU fluor: inconclusive

How did O=C(CSc1nnc(-c2ccccc2)o1)c1nnc(-c2ccccc2)o1 do in these assays?
AID923: 1%; HSD17B inhib: 25µM*; HADH2 inhib: inconclusive; CRE Fsk mod: inconclusive; A350 autofl: inactive; 4MU fluor: inactive

How did CC(C)C[C@@H](CC(=O)N[C@@H](CCCN)CC(=O)N[C@@H]1CCNC[C@H]1C(=O)N[C@H](CC(=O)N[C@@H](CCC(=O)O)CC(=O)O)Cc1ccccc1)NC(=O)[C@@H]1CCCC[C@H]1N do in these assays?
HADH2 inhib: 9%; CRE Fsk mod: -6%

What do the screens show for `CC(C)CC(NC(=O)C1CCC(C)CC1)C(=O)N1CCN(c2ccccn2)CC1` (configuration not stated)?
AID923: 1%; HSD17B inhib: 32µM*; HADH2 inhib: -2%; CRE Fsk mod: -17%
